# From PubChem BioAssay AID1671463 (Sanford-Burnham Center for Chemical Genomics, 2021)
# Out of some 370,000 compounds screened, about 520 (0.14%) were called active. Rule as the data show it: active = activation above about 40%; inactive = the rest. Many of the other results were omitted from the sample, so actives are more common in it than they were.
# Biological target: Atrial natriuretic peptide receptor 1 (Homo sapiens) (UniProt P16066)
# Assay: GC-A stimulated cGMP production enhancers – HEK293 GC-A cells, cGMP TR-FRET, EC30 ANP, primary screen (AID 1671463)
# Settings: at 10 µM, stronger effect = higher value; 0% at EC30 ANP, 100% saturating ANP unless noted
# Chain of Atrial natriuretic peptide receptor 1 (Homo sapiens) (P16066 whole entry, looked up): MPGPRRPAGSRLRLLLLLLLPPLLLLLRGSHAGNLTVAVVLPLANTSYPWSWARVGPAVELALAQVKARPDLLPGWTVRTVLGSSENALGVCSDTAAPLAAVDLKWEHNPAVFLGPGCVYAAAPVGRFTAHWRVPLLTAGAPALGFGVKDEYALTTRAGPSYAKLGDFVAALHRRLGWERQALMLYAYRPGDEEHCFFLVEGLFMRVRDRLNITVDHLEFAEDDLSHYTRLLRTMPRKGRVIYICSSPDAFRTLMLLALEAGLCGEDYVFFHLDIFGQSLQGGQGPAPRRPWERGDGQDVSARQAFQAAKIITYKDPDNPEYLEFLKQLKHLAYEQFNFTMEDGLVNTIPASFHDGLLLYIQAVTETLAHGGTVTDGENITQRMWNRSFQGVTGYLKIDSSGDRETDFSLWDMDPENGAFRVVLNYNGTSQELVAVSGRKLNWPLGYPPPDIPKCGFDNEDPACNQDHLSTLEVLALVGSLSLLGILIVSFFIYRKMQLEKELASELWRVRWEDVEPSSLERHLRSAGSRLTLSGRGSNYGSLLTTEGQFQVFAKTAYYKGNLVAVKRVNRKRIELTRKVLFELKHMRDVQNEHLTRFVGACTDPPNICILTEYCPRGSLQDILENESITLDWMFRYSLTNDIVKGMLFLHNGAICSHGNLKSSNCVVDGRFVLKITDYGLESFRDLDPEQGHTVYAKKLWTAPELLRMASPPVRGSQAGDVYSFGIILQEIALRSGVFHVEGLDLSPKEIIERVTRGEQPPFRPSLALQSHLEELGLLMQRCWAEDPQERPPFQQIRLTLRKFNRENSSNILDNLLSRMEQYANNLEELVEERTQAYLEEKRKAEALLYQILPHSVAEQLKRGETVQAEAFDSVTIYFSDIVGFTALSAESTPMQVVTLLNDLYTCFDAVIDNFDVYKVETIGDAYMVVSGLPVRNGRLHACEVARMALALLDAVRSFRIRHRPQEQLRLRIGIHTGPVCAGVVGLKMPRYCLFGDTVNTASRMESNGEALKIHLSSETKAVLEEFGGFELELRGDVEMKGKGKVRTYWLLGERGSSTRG
row,SMILES,activation
1,Nc1ccc([N+](=O)[O-])cc1,1.78% (inactive)
2,CO[C@H]([C@H](C)/C=C/N(C)C=O)[C@@H](C)C(=O)CC[C@H](C)[C@H](O)[C@H](C)[C@H]1OC(=O)/C=C/C(C)=C/[C@H](O)[C@H](OC)C[C@@H]2C=CC[C@@H](C[C@H](OC)[C@@]3(CO3)[C@@H](OC)C[C@@H](OC)[C@@H]1C)O2,-33.1% (inactive)
3,COC(=O)C1=C(c2cc3ccccc3o2)C[C@@H]2CC[C@H]1N2C(=O)NC1CCCCC1,-7.28% (inactive)
4,Cc1cc(N2CCNC[C@@H]2C)ccc1N1CC[C@H](O)C1,-0.67% (inactive)
5,CCOC(=O)CC1=C(C(=O)OCC)C2(C(=O)N1)C(C(=O)OC)=C(N)Oc1ccccc12 (stereo not given),-13.7% [setting not given] (inactive)
6,COc1ccc2c(c1)[C@@]13CCCCC1[C@@H](C2)NCC3 (stereo not given in full),2.3% [setting not given] (inactive)
7,Cc1ccccc1CCC[C@@H](CC1CCCCC1)CN(C)C(=O)Oc1ccccc1,2.21% (inactive)
8,O=C1NC(=O)N(Cc2ccco2)C(=O)/C1=C\c1ccc(-c2ccc(F)cc2)o1,48.8% [setting not given] (active)
9,Cc1cccc(N2C(=O)NC(=O)/C(=C\c3cnn(-c4ccccc4)c3)C2=O)c1,54.5% [setting not given] (active)
10,COP(=O)(Sc1ccccc1)C(Cc1ccccc1)NC(=O)OCc1ccccc1 (stereo not given),-3.05% (inactive)
